Experimental data from PubChem BioAssay (NCI).
About 79,000 compounds went through this panel and 15% of them were active in at least one assay; those are over-represented in the sample as a whole. Active and inactive are the calls of the source. Rule as the data show it: active = growth inhibition above about 70%; inactive = the rest.

Legend:
[1] = NCI Yeast Anticancer Drug Screen. Data for the rad52 strain (AID 147);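 also: 0% = growth of vehicle-treated control cultures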; conditions: S. cerevisiae rad52 mutant growth inhibition, hits give high values
Procedure, shortened: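 Here a repair-compromised yeast strain receives each compound; its growth is then quantified and normalised to vehicle-only controls.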

[2] = NCI Yeast Anticancer Drug Screen. Data for the wt1 strain (AID 149);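 also: 0% = growth of vehicle-treated wt1 cultures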; conditions: S. cerevisiae wt1 strain (SPY 50644) growth inhibition, hits give high values
Procedure, shortened: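 wt1 yeast, compound-treated; % growth inhibition vs vehicle control.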

[3] = NCI Yeast Anticancer Drug Screen. Data for the rad50EPP+ strain (AID 151);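 also: 0% = growth of vehicle-treated control cultures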; conditions: S. cerevisiae rad50 mutant strain, hits give high values
Procedure, shortened: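 Read-out is yeast growth inhibition relative to vehicle; cells used were the rad50EPP+ strain.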

[4] = NCI Yeast Anticancer Drug Screen. Data for the mgt1 strain (AID 153); conditions: S. cerevisiae mgt1 mutant growth inhibition, hits give high values
Procedure, shortened: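 Measured: inhibition of mgt1 yeast growth by compound, normalized to vehicle-treated cultures.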

[5] = NCI Yeast Anticancer Drug Screen. Data for the rad50 strain (AID 155);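 also: 0% = growth of vehicle-only cultures of the same strain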; conditions: S. cerevisiae rad50 strain growth inhibition, hits give high values
Procedure, shortened: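 Genetically altered yeast (DNA repair pathway); compound treatment; growth inhibition vs vehicle ctrl.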

[6] = NCI Yeast Anticancer Drug Screen. Data for the mec2-1 strain (AID 157); conditions: S. cerevisiae mec2-1 strain, hits give high values
Procedure, shortened: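 Using mec2-1 yeast: add compound, measure growth, express inhibition versus vehicle-treated cultures.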

[7] = NCI Yeast Anticancer Drug Screen. Data for the rad14 strain (AID 159);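 also: 0% = growth of vehicle-treated control cultures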; conditions: S. cerevisiae rad14 strain growth inhibition, hits give high values
Procedure, shortened: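 Test compounds were applied to a repair-deficient yeast strain. Its growth was then compared with that of cultures given vehicle alone, and inhibition was expressed relative to those controls.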

[8] = NCI Yeast Anticancer Drug Screen. Data for the sgs1 mgt1 strain (AID 161);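 also: 0% = growth of cultures given vehicle only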; conditions: S. cerevisiae sgs1 mgt1 strain, hits give high values
Procedure, shortened: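 Yeast cells carrying a defined DNA-repair defect were exposed to test compounds. Growth inhibition was measured relative to vehicle-treated controls.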

[9] = NCI Yeast Anticancer Drug Screen. Data for the CLN2oe strain (AID 163);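 also: 0% = growth of vehicle-only control cultures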; conditions: S. cerevisiae CLN2oe strain, hits give high values
Procedure, shortened: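 Whole-cell yeast growth assay. A strain engineered for altered cell-cycle control received compound, and inhibition relative to vehicle-treated cultures was recorded.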

[10] = NCI Yeast Anticancer Drug Screen. Data for the cln2 rad14 strain (AID 165);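 also: 0% = growth equal to vehicle treated cultures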; conditions: S. cerevisiae cln2 rad14 strain, hits give high values
Procedure, shortened: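 Yeast strain cln2 rad14, bearing defects in cell cycle control and DNA repair, serves as the test system; values reflect growth inhibition compared with vehicle.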

[11] = NCI Yeast Anticancer Drug Screen. Data for the bub3 strain (AID 167); conditions: S. cerevisiae bub3 mutant strain, hits give high values
Procedure, shortened: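 Yeast carrying a defined mutation is treated with each compound, and growth is compared with that of vehicle-exposed cells to give inhibition.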

[12] = NCI Yeast Anticancer Drug Screen. Data for the wt2 strain (AID 169);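 also: 0% = growth of vehicle-treated yeast cultures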; conditions: S. cerevisiae wt2 strain growth inhibition, hits give high values
Procedure, shortened: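 Treated yeast vs. vehicle-treated yeast: growth inhibition determined.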

[13] = NCI Yeast Anticancer Drug Screen. Data for the mlh1 rad18 strain (AID 175); conditions: S. cerevisiae mlh1 rad18 strain growth inhibition, hits give high values
Procedure, shortened: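 Steps: expose repair-defective yeast to compound; measure growth; express inhibition against vehicle-treated controls.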

[14] = NCI Yeast Anticancer Drug Screen. Data for the mlh1 strain (AID 171);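 also: 0% = growth of vehicle-treated control cultures of the same strain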; conditions: S. cerevisiae mlh1 strain growth inhibition, hits give high values
Procedure, shortened: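 A yeast strain with a defined genetic lesion serves as the test organism. Cultures receive compound or vehicle, and growth is measured.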

[15] = NCI Yeast Anticancer Drug Screen. Data for the sgs1 strain (AID 173);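 also: 0% = growth of vehicle-only control cultures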; conditions: S. cerevisiae sgs1 mutant, hits give high values
Procedure, shortened: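 A genetically defined yeast mutant is incubated with the test compound, and its growth is compared to that of the same strain given vehicle.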

[16] = NCI Yeast Anticancer Drug Screen. Data for the rad18 strain (AID 177); conditions: S. cerevisiae rad18 mutant growth inhibition, hits give high values
Procedure, shortened: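 Measured value is growth inhibition of a yeast strain bearing a DNA repair alteration, referenced to vehicle-treated cells.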

[17] = at 5.0 µM (retest, dose inferred, filed as 0.5)
[18] = at 50.0 µM (retest, dose inferred, filed as 5.0)

Measured: growth inhibition

CC1(Cl)CC(O)C2(CC1Br)C1(C)OC1C1OC1(Br)C2(C)C (stereo unspecified)
active: [1]; at 100.0 µM 98% | [2]; at 100.0 µM 98% | [3]; at 100.0 µM 73% | [4]; at 33.0 µM 74% | [4]; at 100.0 µM 98% | [5]; at 33.0 µM 73% | [5]; [18] 79% | [5]; at 100.0 µM 97% | [6]; at 100.0 µM 98% | [7]; at 100.0 µM 97% | [8]; [18] 86% | [9]; at 100.0 µM 98% | [11]; [18] 89% | [11]; at 50.0 µM 73.5% | [11]; at 100.0 µM 98% | [12]; at 100.0 µM 98% | [13]; [18] 80%
inactive: [1]; at 1.2 µM 14% | [1]; at 3.7 µM 19% | [1]; at 11.0 µM 31% | [1]; at 33.0 µM 66% | [2]; at 1.2 µM 1% | [2]; at 3.7 µM -20% | [2]; at 11.0 µM -2% | [2]; at 33.0 µM 60% | [3]; at 1.2 µM -9% | [3]; at 3.7 µM -12% | [3]; at 11.0 µM -21% | [3]; at 33.0 µM 2% | [4]; at 1.2 µM -18% | [4]; at 3.7 µM -14% | [4]; at 11.0 µM -1% | [5]; at 1.2 µM -8% | [5]; at 3.7 µM -12% | [5]; [17] 12% | [5]; at 11.0 µM 1% | [5]; at 50.0 µM 62.6% | [6]; at 1.2 µM -29% | [6]; at 3.7 µM -21% | [6]; [17] 0% | [6]; at 11.0 µM -23% | [6]; at 33.0 µM 39% | [6]; [18] 53% | [6]; at 50.0 µM 59.2% | [7]; at 1.2 µM -18% | [7]; at 3.7 µM -14% | [7]; at 11.0 µM -23% | [7]; at 33.0 µM 61% | [8]; [17] 2% | [8]; at 50.0 µM 67.8% | [9]; at 1.2 µM 2% | [9]; at 3.7 µM 3% | [9]; at 11.0 µM 5% | [9]; at 33.0 µM 31% | [10]; [17] 33% | [10]; [18] 58% | [10]; at 50.0 µM 42.5% | [11]; at 1.2 µM -15% | [11]; at 3.7 µM 1% | [11]; [17] 29% | [11]; at 11.0 µM 1% | [11]; at 33.0 µM 35% | [12]; at 1.2 µM -10% | [12]; at 3.7 µM -5% | [12]; at 11.0 µM -1% | [12]; at 33.0 µM 62% | [13]; [17] -13% | [13]; at 50.0 µM 62.6%

CC(=O)Cc1ccc[cH-]1.[Fe+2].c1cc[cH-]c1
inactive: [1]; at 1.2 µM 5% | [1]; at 3.7 µM 7% | [1]; at 11.0 µM 9% | [1]; at 33.0 µM 18% | [1]; at 100.0 µM 46% | [2]; at 1.2 µM 1% | [2]; at 3.7 µM 2% | [2]; at 11.0 µM 14% | [2]; at 33.0 µM 10% | [2]; at 100.0 µM 7% | [3]; at 1.2 µM 3% | [3]; at 3.7 µM 4% | [3]; at 11.0 µM 8% | [3]; at 33.0 µM 15% | [3]; at 100.0 µM 13% | [4]; at 1.2 µM 8% | [4]; at 3.7 µM 11% | [4]; at 11.0 µM 21% | [4]; at 33.0 µM 11% | [4]; at 100.0 µM 20% | [5]; at 1.2 µM 12% | [5]; at 3.7 µM 24% | [5]; [17] -14% | [5]; at 11.0 µM 22% | [5]; at 33.0 µM 22% | [5]; [18] 8% | [5]; at 100.0 µM 62% | [6]; at 1.2 µM -5% | [6]; at 3.7 µM -5% | [6]; [17] -6% | [6]; at 11.0 µM -1% | [6]; at 33.0 µM 12% | [6]; [18] -12% | [6]; at 50.0 µM 60.6% | [6]; at 100.0 µM 18% | [7]; at 1.2 µM 0% | [7]; at 3.7 µM -5% | [7]; at 11.0 µM 13% | [7]; at 33.0 µM 34% | [7]; at 100.0 µM 49% | [8]; [17] -4% | [8]; [18] 12% | [9]; at 1.2 µM 4% | [9]; at 3.7 µM 5% | [9]; at 11.0 µM 17% | [9]; at 33.0 µM 23% | [9]; at 100.0 µM 23% | [10]; [17] -7% | [10]; [18] 7% | [10]; at 50.0 µM 40.5% | [11]; at 1.2 µM -4% | [11]; at 3.7 µM -10% | [11]; [17] -4% | [11]; at 11.0 µM 7% | [11]; at 33.0 µM 13% | [11]; [18] 15% | [11]; at 100.0 µM 21% | [14]; at 1.2 µM -1% | [14]; at 3.7 µM -3% | [14]; at 11.0 µM -2% | [14]; at 33.0 µM 7% | [14]; at 100.0 µM 29% | [15]; at 1.2 µM 0% | [15]; at 3.7 µM 0% | [15]; at 11.0 µM 9% | [15]; at 33.0 µM 23% | [15]; at 100.0 µM 46% | [13]; [17] 3% | [13]; [18] 68% | [16]; at 1.2 µM 6% | [16]; at 3.7 µM 17% | [16]; at 11.0 µM 29% | [16]; at 33.0 µM 10% | [16]; at 100.0 µM 35%
active: [5]; at 50.0 µM 96.2% | [8]; at 50.0 µM 86.8% | [11]; at 50.0 µM 72.5% | [13]; at 50.0 µM 92.7%
